Bioassay records as filed in PubChem.
Shown are actives, neighbours in structure and some others; about 2.4% of the full set was active somewhere.
D2 ag-1 = D2 dopamine receptor (human) agonism; P14416; HEK293 T-REx D2 cells, calcium flux agonist mode; activation, % at 2 µM; hit rate 0.53% among 340,000; AID 485358;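 active means activation over 3 SD above normal in the single-dose calcium agonist read, cut at about 30% in these data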; further: 0% is about no effect
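In this primary screen, compounds producing a positive calcium signal within 180 s of addition to tetracycline-induced, force-coupled HEK293 Trex D2 cells are flagged; cells are dye-loaded with a no-wash calcium kit beforehand.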
D2 PAM-1 = human D2 receptor positive allosteric modulation. potentiation, % (no concentration beside the values). hit rate 0.23% among 360,000. P14416. DiscoveRx D2 beta-arrestin cells, luminescence, 90 min; 100% = 57 uM dopamine signal; in the data active means potentiation above about 50%; inconclusive means mostly about 30% to 49%
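D2 cells co-treated with compound plus 50 nM dopamine (EC20) for 90 min at 37 deg C to detect potentiation. Beta-arrestin recruitment was read as enzyme-fragment luminescence after 1 h at ambient temperature. Full response was set by 57 uM dopamine.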
D2 antag = antagonizes the human D2 dopamine receptor; hit rate 2% among 340,000; HEK293 TREx D2 cells, calcium flux, dopamine EC80; inhibition, % at 10 µM; P14416; AID 485344; in the data active means inhibition above about 30%; inactive means below that, where a call was filed; further: 0% is about no effect
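Compounds are added to dye-loaded, induced HEK293 T-REx cells coupled to calcium release via D2; after a 3 min kinetic read an EC80 dopamine stimulus is given and fluorescence is recorded for 3 more min.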
D2 PAM-2 = positively modulates the human D2 dopamine receptor allosterically. P14416. HEK293 T-REx D2, calcium flux, EC20 dopamine potentiation. potentiation, % at 10 µM. hit rate 0.34% among 340,000. AID 485347;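 active means potentiation over 3 SD above the plate norm, cut at about 30% in these data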; further: 0% is about no effect
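Potentiation of an EC20 dopamine calcium response is measured in a force-coupled, tetracycline-inducible Hek293 Trex D2 line. Compound-only kinetic reads over 180 s flag agonists before dopamine addition.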
D2 ag-2 = activates the human D2 dopamine receptor; DiscoveRx PathHunter D2 beta-arrestin, luminescence, 90 min; 100% = 57 uM dopamine signal; activation, % (test concentration not listed); hit rate 0.084% among 360,000; AID 624465; in the data active means activation above about 40%; inconclusive means between about 15% and that limit
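Agonist mode: compounds alone added to overnight-plated D2 PathHunter cells for 90 min at 37 C, with 57 uM final dopamine (EC100) defining full response. Beta-arrestin recruitment detected by chemiluminescent reagent, read after 1 h at ambient temperature.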
D3 ag = D3 receptor agonism confirmed, beta-arrestin readout | AID 720506 | DiscoveRx D3 beta-arrestin cells, luminescence, 90 min | Potency, µM (titrated, usually from 76.9 µM), without a hit: at the highest dose activation, hits mostly activators | shares compounds with D2 ag-1 | hit rate 4% among 2,300;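 further: potency means the concentration at half of the fitted maximal effect; 100% = dopamine control response; nearly all actives have a fitted effect of over 70% in size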
Target sequence (P35462 whole entry, looked up): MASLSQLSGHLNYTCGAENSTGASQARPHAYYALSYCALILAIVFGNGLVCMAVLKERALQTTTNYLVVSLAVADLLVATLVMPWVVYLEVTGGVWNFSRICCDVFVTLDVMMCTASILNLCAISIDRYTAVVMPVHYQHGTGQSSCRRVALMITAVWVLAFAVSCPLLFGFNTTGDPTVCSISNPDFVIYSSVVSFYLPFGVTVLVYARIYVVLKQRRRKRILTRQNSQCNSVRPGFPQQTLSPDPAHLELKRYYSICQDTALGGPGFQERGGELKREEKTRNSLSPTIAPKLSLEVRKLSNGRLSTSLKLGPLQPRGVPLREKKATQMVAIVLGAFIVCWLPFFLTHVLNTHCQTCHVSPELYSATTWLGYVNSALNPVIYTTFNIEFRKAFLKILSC
D2 ag-3 = counter-screen for D3 agonists: human D2 dopamine receptor agonism; AID 720507; shares compounds with D2 ag-1; hit rate 5.9% among 2,300; Potency, µM (titrated, usually from 76.9 µM), for the others: at the top dose activation, most hits filed as activators; DiscoveRx PathHunter D2 beta-arrestin, luminescence, 90 min; response scale: percent relative to full dopamine signal; further: potency means the concentration at half of the fitted maximal effect; % of control where 0% means no effect; nearly all actives have a fitted effect of over 70% in size
* hit, by the source's call; ? = inconclusive; nt = no result shown. Unless noted, the call rests on the fitted dose curve; in most records, active means well fitted activation curve with a large enough effect; inconclusive means small, poorly fitted or top-dose-only effect; inactive means flat fitted curve, though single readings scatter.

SMILES	D2 ag-1	D2 PAM-1	D2 antag	D2 PAM-2	D2 ag-2	D3 ag	D2 ag-3
COc1ccc(/C=N\NC(=O)CCN2CCN(c3ccccc3)CC2)cc1OC	75.5*	-27.0	56.4*	-30.2	2.7	14.6%	20.7%
Cc1cccc(N2C(=O)C(CC(=O)Nc3ccccc3)N(C3CCCCC3)C2=O)c1 (stereo not drawn)	0.7	nt	nt	0.2	nt	nt	nt
OC(CSc1c(Cl)cccc1Cl)CN1CCN(c2ccccc2F)CC1 (stereo not drawn)	67.6*	-10.6	65.3*	-25.4	?	?	?
COc1cccc(S(=O)(=O)NCc2ccc(C(=O)N3CCN(c4ccccc4OC)CC3)cc2)c1	nt	nt	nt	-23.5	nt	-1.4%	6.8%
Cc1cc(-c2ccc(C)c(S(=O)(=O)NCCCN3CCN(c4ccccc4F)CC3)c2)on1	70.5*	-8.1	76.0*	-23.7	11.3	?	?
O=C(C[n+]1cc(-c2ccccc2)n2c1CCC2)N1c2ccccc2Sc2ccccc21	64.1*	-24.0	36.8*	-29.5	0.1	0.7%	12.3%
COc1ccc(S(=O)(=O)N(C)c2ccc(C(=O)Nc3cccnc3)cc2)cc1	-0.3	0.5	-9.3	12.5	2.7	nt	nt
CCCCN1CCNC[C@@H]1c1ccccc1	-0.4	-16.9	-8.5	13.8	-1.2	-3.7%	-3.1%
CCOC(=O)N1CCC(c2cc(=O)n3[nH]cc(C(=O)OC)c3n2)CC1	-0.4	-11.4	-20.9	7.7	-4.2	nt	nt
O=C(Cn1ncn2c(cc3sccc32)c1=O)NC1CCCC1	0.3	-5.9	-9.7	-0.6	-3.3	nt	nt
COc1ccc(CCNC2CCC(c3ccccc3)CC2)cc1 (stereo not drawn)	35.7*	-6.2	77.7*	-14.6	12.0	-4.6%	19.9%
COc1cc(O)c(C(CCN2CCN(c3ccccc3)CC2)c2ccc3c(c2)OCO3)c(OC)c1 (stereo not drawn)	24.9	-19.4	75.2*	-23.5	0.9	-5.2%	4.7%
Cn1c(CCN2CCN(c3ccccn3)CC2)nc2cc(NS(=O)(=O)c3ccccc3)ccc21	nt	-24.8	nt	nt	12.8	?	?
CCOC(=O)C1(CCOC)CCN(Cc2cccc(OCc3ccccc3)c2)CC1	63.4*	-3.5	36.9*	-20.4	0.6	-0.1%	24.8%
Cc1ccccc1C(=O)NC1(C(F)(F)F)N=C(c2ccccc2)N(C2CCCCC2)C1=O (stereo not drawn)	0.4	nt	nt	-3.0	nt	nt	nt
CCC(=O)N1CCc2cc(S(=O)(=O)CCC(=O)Nc3ccc(C)cn3)ccc21	56.6*	-0.1	64.4*	-20.1	2.9	5.8%	18.7%
O=C(NCCN1CCN(c2ccccc2Cl)CC1)Nc1ccccc1	67.2*	-9.1	52.5*	-24.1	6.4	17.3%	10.4%
CC(C)C(NC(=O)CCN1C(=O)c2ccccc2C1=O)c1ccccc1 (stereo not drawn)	-0.8	-7.8	18.6	-7.3	2.9	-2.3%	-5.7%
OC(c1cc(-c2ccc(C(F)(F)F)cc2)nc(C(F)(F)F)c1)C1CCCCN1 (stereo not drawn)	10.1	-42.9	-5.8	-3.4	?	?	?
CC(=O)NC(C)(c1ccccc1)c1nc(/C=C/c2ccccc2)cs1 (stereo not drawn)	nt	-10.5	nt	nt	1.2	nt	nt
CCOc1ccc(/C=N/NC(=O)c2nnn(-c3nonc3N)c2-c2cccs2)cc1	6.9	-3.3	16.5	5.5	3.2	1.4%	-5.2%
COc1ccc2c(c1)C(O)C(CO)C(C(=O)O)C2 (stereo not drawn)	nt	-10.8	nt	nt	-0.4	nt	nt
CN(Cc1ccccc1)C(=O)c1cccc(NC(=O)c2ccco2)c1	-0.5	-5.3	-8.0	-8.0	-5.0	nt	nt
CCN(CC)CCNC(=O)c1cc(-c2ccc(Br)s2)nc2ccccc12	0.9	-17.8	-29.1	-10.1	1.4	nt	nt
CC(CCc1ccccc1)NCc1ccc(Cl)cc1Cl (stereo not drawn)	51.8*	1.3	45.0*	-26.4	13.8	16.4%	9.8%
COc1cccc(NC(=O)CN(C)C(=O)Cc2ccc3c(c2)OCCO3)c1	-0.4	5.0	-3.8	-7.0	4.2	-1.4%	-3.2%
